From PubChem
Hits are enriched below; roughly 21% of the tested compounds scored in any of these assays.
Cycloheximide cs = Cycloheximide Counterscreen for Small Molecule Inhibitors of Shiga Toxin; max response, %; 12% of 300,000 active; AID 2314, 2010; cell reporter, cycloheximide protein synthesis inhibition counterscreen; in the data active means max response mostly above about 13%, no sharp cut-off; inactive means mostly below about 14%; further: read at 38.3 µM for the half of the compounds with a filed dose; 0% is about no effect
FBPA Giardia inh = qHTS Assay for Inhibitors of Fructose-1,6-bisphosphate Aldolase from Giardia Lamblia. A8B2U2. purified Giardia FBPA. Potency, µM (titrated, usually from 59.6 µM), for the others: top-dose activity, negative = inhibition, hits mostly inhibitors. 0.71% of 290,000 active; further: potency means the concentration at half of the fitted maximal effect; on the % scale 0 is the no-effect control and ±100 the full control effect; nearly all actives have a fitted effect of over 55% in size
Target sequence (A8B2U2 whole entry, looked up): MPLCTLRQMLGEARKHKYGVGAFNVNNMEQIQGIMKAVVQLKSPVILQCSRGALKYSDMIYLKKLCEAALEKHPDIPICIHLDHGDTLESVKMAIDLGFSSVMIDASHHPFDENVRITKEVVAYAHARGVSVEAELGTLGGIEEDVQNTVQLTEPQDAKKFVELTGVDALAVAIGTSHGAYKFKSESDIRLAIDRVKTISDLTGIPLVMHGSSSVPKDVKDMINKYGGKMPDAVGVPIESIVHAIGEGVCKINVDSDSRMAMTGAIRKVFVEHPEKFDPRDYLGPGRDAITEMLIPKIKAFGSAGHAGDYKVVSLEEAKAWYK
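Giardia FBPA (40 nM reagent) was preincubated 10 min at RT with compound (up to 57.5 uM final), then substrate plus GAPDH/TPI/NAD/arsenate coupling system with diaphorase/resazurin was added; resorufin fluorescence (525/598 nm) was read after 20 min.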
NS1 inh = qHTS Assay for Inhibitors of Influenza NS1 Protein Function. 0.4% of 270,000 active. Potency, µM (doses to about 46.1 µM), for the others: at the highest dose activity, positive = more growth; calls by dose curve; further: potency means the concentration at half of the fitted maximal effect; actives are rising curves; nearly all actives have a fitted effect of over 50% in size
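Compounds were scored for reversing the slow growth caused by influenza A NS1 in S. cerevisiae, measured by optical density at 600 nm. Assay medium contained 2% galactose at pH 6.0; NS1-free yeast of the same strain were the positive control.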
Pf growth 96h = Primary qHTS for delayed death inhibitors of the malarial parasite plastid, 96 hour incubation; P. falciparum luciferase reporter growth, 96 h; Potency, µM (doses to about 28.7 µM), for the others: at the top dose activity change, negative = inhibition, most hits filed as inhibitors; 6.9% of 320,000 active; AID 504834, 2011; further: potency means the concentration at half of the fitted maximal effect; on the % scale 0 is the no-effect control and ±100 the full control effect
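Plates of compound plus infected erythrocytes (2% hematocrit, 0.05% parasitemia final) incubate 96 hours, 37 C, 5% CO2. Detection reagent added; reduced luminescence from the parasites' luciferase reporter flags inhibition.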
Pf growth 48h = Primary qHTS for delayed death inhibitors of the malarial parasite plastid, 48 hour incubation | P. falciparum luciferase growth in erythrocytes, 48 h | Potency, µM (titrated, usually from 28.7 µM), without a hit: at the highest dose activity change, negative = inhibition, hits mostly inhibitors | 5.9% of 310,000 active; further: potency means the concentration at half of the fitted maximal effect; on the % scale 0 is the no-effect control and ±100 the full control effect
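Cell-based growth assay: transgenic P. falciparum expressing firefly luciferase, cultured in red cells within RPMI 1640 containing 0.5% w/v Albumax, 24 mM bicarbonate and gentamycin. A drop in luciferase activity indicates inhibition.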
Shiga inhibitor = A qHTS for Small Molecule Inhibitors of Shiga Toxin; Vero cells, Shiga toxin protein synthesis inhibition reporter; 9.2% of 290,000 active; inhibition, % at 38.7 µM; in the data active means inhibition mostly above about 28%, no sharp cut-off; inactive means mostly below about 43%; further: 0% is about no effect
* marks the source's active call; other numbers are inactive results; i = inactive; ? = inconclusive; / = not tested or not shown; ! = repeats disagree. Unless noted, the call rests on the fitted dose curve; in most records, active means well fitted curve in the direction sought with a large enough effect; inconclusive means small, poorly fitted or top-dose-only effect, or another doubt; inactive means no such curve, though single readings can be large; an effect the other way counts as inactive or inconclusive.

SMILES | Cycloheximide cs | FBPA Giardia inh | NS1 inh | Pf growth 96h | Pf growth 48h | Shiga inhibitor
CN(C)C(=O)Oc1ccc(-c2cn3cc(Cl)ccc3n2)cc1 | 50.4* | -18.4% | -9.3% | 250.6% | 170.2% | 55.3*
COc1ccc(N(CC(=O)NC2CCS(=O)(=O)C2)S(=O)(=O)c2ccc(Cl)c(Cl)c2)cc1 (stereo not given) | / | / | / | 0.4% | 27.0% | /
O=C(/C=C/c1cccs1)Nc1cccnc1 | 75.3* | -10.8% | -13.3% | 4.65µM* | 216.5% | 124.0*
COc1ccc(/C=N\NC(=O)c2cc(O)c(O)c(O)c2)cc1CN1CCN(c2ccc(F)cc2)CC1 | 4.0 | ? | ? | ? | 4.65µM* | 8.6
CC(C)(C)OC(=O)NCCCC[C@H](NC(=O)c1nc[nH]c1C(=O)NC(c1ccccc1)c1ccccc1)C(=O)OC(C)(C)C | 2.8 | -28.1% | ? | 2.08µM* | 3.7µM* | -4.5
CC(=O)NCCN=Cc1sc2ccccc2c1O | 40.4* | -0.3% | -29.3% | 3.7µM* | 30.7% | 68.4*
CC1CN(C2=NC(=O)/C(=C/c3ccncc3)S2)CC(C)O1 (stereo not given) | 10.7 | -3.9% | 3.2% | ? | ? | 30.6
CC(C)CC(=O)Nc1ccc(-c2cn3cccnc3n2)cc1 | 29.0* | 6.5% | 2.4% | 2.7% | 39.2% | 87.9*
COc1ccc(OCc2nc(N)nc(Nc3ccccc3)n2)cc1 | 21.3* | 2.1% | 6.6% | ? | 7.9% | 24.7
COCCN1CC(CNC(=O)c2cc(COc3ccccc3SC)on2)CC1=O (stereo not given) | 12.3* | 5.0% | -6.2% | 89.6% | -12.9% | 20.1
CC(C)C[C@H](NC(=O)c1[nH]cnc1C(=O)N[C@@H](Cc1ccccc1)C(=O)OC(C)(C)C)C(=O)OCc1ccccc1 | 7.5 | -7.4% | ? | 94.9% | ? | 3.3
COc1ccc(-c2nnc(-c3cccnc3)o2)cc1 | 27.7* | 2.5% | -62.6% | 42.5% | 111.3% | 61.5*
CC[C@H](C)[C@@H](NC(=O)O[C@H]1C(=O)c2cc(OC)ccc2O[C@@H]1c1ccc(OC)c(Br)c1)C(=O)OC | / | -1.8% | / | / | / | /
CCCn1c(=O)[nH]c2nc(-c3ccc(S(=O)(=O)O)cc3)[nH]c2c1=O | -6.1 | -3.0% | / | / | / | -2.4
COc1ccccc1CNc1ccc(CNc2ncn[nH]2)cc1 | -1.2 | 1.6% | 2.0% | ? | -17.2% | 4.8
CCS(=O)(=O)N1Cc2ccccc2CC1C(=O)Nc1ncc(C)s1 (stereo not given) | 40.5* | -3.0% | -0.2% | 291.1% | i | 107.7*
COC(=O)c1ccc(NC(=S)NC2CCCCC2C)cc1 (stereo not given) | 25.0* | 1.0% | -19.0% | ? | 9.5% | 15.7
Fc1ccc(-c2csc3[n+]2CCS3)cc1 | 1.3 | 1.6% | -6.6% | 4.15µM* | 10.4µM* | -4.0
O=C(NCCCN1CCCC1=O)Nc1ccc(Cl)cc1Cl | 15.8* | -8.0% | -3.7% | -0.8% | 15.0% | 41.3
COC(=O)c1cccc(NC(=O)c2ccc3c(c2)C(=O)N(Cc2cccnc2)C3=O)c1C | -2.4 | / | -0.7% | -16.8% | 18.1% | -12.7
CC(=O)NCCNc1ncnc2ccc(-c3ccccc3C)cc12 | / | 6.8% | / | / | / | /
Cc1cccc(NC(=O)c2ccc(N3CCCCC3)c([N+](=O)[O-])c2)n1 | 46.0* | -29.3% | -112.2% | -1.8% | 5.7% | 68.7*
CC(=O)Nc1ccc2c(c1)ncn2-c1ccccc1 | 48.9* | 1.1% | 3.2% | 12.4% | 75.8% | 56.4*
CC(C)OCCCN1C=C2C(=O)C(C)(OC(=O)CCc3ccccc3)C(=O)C=C2C=C1c1ccc(C#N)cc1 (stereo not given) | 0.4 | ? | 5.0% | ? | 10.4µM* | -4.1
Cn1c(N)c(C(=O)COC(=O)CC2CC3CCC2C3)c(=O)n(C)c1=O (stereo not given) | 0.7 | 1.0% | -4.9% | -61.4% | ? | -11.7
SMILES | Cycloheximide cs | FBPA Giardia inh | NS1 inh | Pf growth 96h | Pf growth 48h | Shiga inhibitor
Cc1ccc(CNc2oc(-c3ccco3)nc2S(=O)(=O)c2ccccc2)cc1 | 9.3 | -5.9% | -11.3% | ? | 10.4µM* | 9.3
O=C(CSc1ccccc1F)NNC(=O)c1ccncc1 | / | / | / | 1.6% | -17.4% | /
NC(=O)N/N=C/c1cccc(OCc2ccc(F)cc2)c1 | 19.0 | -0.2% | / | 25.9% | 21.2% | 39.9
COc1ccc(C(=O)NC(=S)Nc2cccnc2)cc1OC | 23.9 | ? | 3.1% | -26.0% | 30.9% | 4.2
CCOC(=O)CSc1nnc([C@H](Cc2ccccc2)NC(=O)OC(C)(C)C)o1 | -3.0 | -0.5% | -10.1% | ? | ? | 19.0
CCCCCCCC/C=C\CCCCCCCCN | / | / | / | -1.5% | -2.0% | /
COC(=O)[C@H](CCSC)NC(=O)c1ccc(NC[C@@H](N)CS)cc1-c1ccccc1 | -8.5 | -14.5% | / | / | / | 5.6
CCc1cccc(CC)c1NC(=S)NCCc1c(C)[nH]c2ccccc12 | -2.6 | -8.6% | 12.6% | 13.1µM* | 13.1µM* | -12.8
O=C1CC2(CCN(C(=O)c3ccc(F)c(F)c3)CC2)Oc2ccccc21 | / | / | / | 0.8% | 0.1% | /
Fc1ccc(C2=NOC(c3nnc(-c4ccccc4)o3)C2)cc1 (stereo not given) | 8.2 | 1.6% | -4.8% | 45.2% | 8.3% | 6.0
COC(=O)C1=C(O)/C(=C\c2ccc(O)c(OC)c2)N=C1C | -1.7 | ? | 17.0% | / | 0.8% | 23.2
OCC[C@@H]1C[C@@H](O)[C@H](O)[C@]2(Cc3ccccc3O2)O1 | 1.4 | 1.0% | -6.1% | 10.6% | 31.8% | -9.6
CC(C)CC(=O)Nc1nnc(-c2ccco2)s1 | 29.2* | -2.5% | -4.4% | / | 100.7% | 65.2
Cc1nnc(NC(=O)C(C)Sc2nnc(-c3ccco3)n2C(C)C)s1 (stereo not given) | -1.2 | ? | 9.7% | 10.4% | -1.9% | -2.6
COc1cccc(-c2cc(C(=O)Nc3cc(OC)c(OC)c(OC)c3)no2)c1 | -1.1 | -1.6% | -42.3% | ? | -20.9% | -10.5
CC(Oc1ccc(Cl)cc1Cl)c1nc(-c2ccc(NC(=O)c3ccncc3)cc2)no1 (stereo not given) | 7.7 | -5.1% | -3.5% | 9.28µM* | 14.7µM* | -11.3
COc1cc(-c2c(C(C)=O)c(C)nc3c2C(=O)c2ccccc2-3)cc(OC)c1OC | -1.6 | 1.3% | 1.6% | 4.5% | 8.9% | -6.0
